# From PubChem BioAssay (NCATS)
# Values joined by “and” are separate entries in the source; they are usually repeats but may differ in a detail not shown here. Equal entries are not always repeated. Inconclusive results are not listed. Values without a mark were called inactive. Active and inactive are the calls of the source. Calls come from the whole dose curve; as a rule, active = well fitted cell-killing curve with a large enough effect; inconclusive = small, poorly fitted or top-dose-only effect, or effect the other way; inactive = flat fitted curve, though single readings scatter. Non-standard residues stand in square brackets, D forms with d. Residues, ends and D or L forms follow the SMILES beside them. Peptide text beside a SMILES is read from it. *: point of attachment. Sta = CC(C)C[C@H](N)[C@@H](O)CC(=O)O; Isovaleryl = CC(C)CC(=O)*
# Tested on: CAOV3
# Test: Primary qHTS to identify gynecologic anti-cancer compounds using libraries of approved drugs and bioactive compounds (AID 1345084); note: nearly all actives have a fitted effect of over 55% in size
# Settings: Gynecologic cancer cell panel viability, ATPlite luminescence, 48 h; series mostly up to 57.5 µM; activity change, negative = cytotoxicity: at the top concentration
# How it was run: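 Cell viability after 48 h drug treatment, ATPlite luminescence readout; five doses.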
# % is set by controls: 0 for no effect and ±100 for the full control effect; potency is the fitted concentration of half-maximal effect.
SMILES,"activity change, negative = cytotoxicity",Potency
CCC[C@@H]1C[C@@H](C(=O)N[C@@H]([C@H]2O[C@H](SC)[C@H](O)[C@@H](O)[C@H]2O)[C@@H](C)O)N(C)C1,2.5%,
COc1ccc(C2(C#N)CCC(C(=O)O)CC2)cc1OC1CCCC1 (configuration not stated),-1.68%,
CC(=O)Nc1ccc(O)cc1,2.5%,
Nc1ccc(S(N)(=O)=O)cc1,14.4%,
O=C(c1ccccc1)c1ccc2n1CCC2C(=O)O (configuration not stated),22.1%,
CCN(CC)C(=S)SSC(=S)N(CC)CC,,7.08 µM (active)
CCN(CCO)CCCC(C)Nc1ccnc2cc(Cl)ccc12 (configuration not stated),21.3% [at 6.55 µM] and 5.51% [at 6.55 µM],
Clc1ccc(C(Cn2ccnc2)OCc2ccc(Sc3ccccc3)cc2)c(Cl)c1 (configuration not stated),1.79%,
COCCCN1CCC(NC(=O)c2cc(Cl)c(N)c3c2OCC3)CC1,-5.63%,
O=C(O)CCNC(=O)c1ccc(N=Nc2ccc(O)c(C(=O)O)c2)cc1,10.3%,
CCCc1cc(=O)[nH]c(=S)[nH]1,29.4%,
Oc1ccc(OCc2ccccc2)cc1,-1.79%,
Cc1cccc(C)c1OCC(=O)N[C@@H](Cc1ccccc1)[C@@H](O)C[C@H](Cc1ccccc1)NC(=O)[C@H](C(C)C)N1CCCNC1=O,7.25%,
COC(=O)[C@H](Cc1ccccc1)NC(=O)[C@@H](N)CC(=O)O (H-Asp-Phe-OMe),6.37%,
COc1cc2nc(N3CCN(C(=O)C4CCCO4)CC3)nc(N)c2cc1OC (configuration not stated),-0.232%,
NS(=O)(=O)c1cc(C(=O)O)c(NCc2ccco2)cc1Cl,3.69%,
Cc1cc(=O)oc2cc(O)ccc12,25%,
CC(C)c1nc(CN(C)C(=O)N[C@H](C(=O)N[C@@H](Cc2ccccc2)C[C@H](O)[C@H](Cc2ccccc2)NC(=O)OCc2cncs2)C(C)C)cs1,,inactive
CC1(C)CCC(C)(C)c2cc(NC(=O)c3ccc(C(=O)O)cc3)ccc21,15.7%,

SMILES,"activity change, negative = cytotoxicity",Potency
Cc1nc2n(c(=O)c1CCN1CCC(c3noc4cc(F)ccc34)CC1)CCCC2,-4.47%,
Cc1cc2cc3c(C)cc(=O)oc3c(C)c2o1,25.2%,
CCC(C)(Oc1ccc(C2(c3ccc(OC(C)(CC)C(=O)O)cc3)CCCCC2)cc1)C(=O)O (configuration not stated),6.98%,
Nc1ncn([C@H]2C[C@H](O)[C@@H](CO)O2)c(=O)n1,6.34%,
CS(=O)(=O)OCCCCOS(C)(=O)=O,5.72%,
CC(C)CC(=O)N[C@H](C(=O)N[C@H](C(=O)N[C@@H](CC(C)C)[C@@H](O)CC(=O)N[C@@H](C)C(=O)N[C@@H](CC(C)C)[C@@H](O)CC(=O)O)C(C)C)C(C)C (Isovaleryl-VV[Sta]A[Sta]-OH),6.27%,
CC1=C(C(=O)O)N2C(=O)[C@@H](NC(=O)[C@H](N)C3=CCC=CC3)[C@H]2SC1,10.9%,
N=C(N=C(N)N)N1CCOCC1,17.9%,
O=C(NCC1CCCCN1)c1cc(OCC(F)(F)F)ccc1OCC(F)(F)F (configuration not stated),-34.7%,
CCC1=C(C)CN(C(=O)NCCc2ccc(S(=O)(=O)NC(=O)NC3CCC(C)CC3)cc2)C1=O (configuration not stated),9.44%,
NNc1nncc2ccccc12,5.67% [at 25.3 µM],
CN1C(C(=O)Nc2ccccn2)=C(O)c2sccc2S1(=O)=O,13.3%,
O=C(NOCC1CC1)c1ccc(F)c(F)c1Nc1ccc(I)cc1Cl,-20.1%,
CN(C)C(=O)COC(=O)Cc1ccc(OC(=O)c2ccc(N=C(N)N)cc2)cc1,6.36%,
COC(=O)C1=C(C)NC(C)=C(C(=O)OC(C)C)C1c1cccc2nonc12 (configuration not stated),2.29%,
Cn1c(NCCN(CCO)CCCc2ccc([N+](=O)[O-])cc2)cc(=O)n(C)c1=O,6.54%,
N=C(N)c1ccc2cc(OC(=O)c3ccc(N=C(N)N)cc3)ccc2c1,-7.53%,
CC(S)C(=O)NCC(=O)O (configuration not stated),-4.98%,
